Pol iota inh: blocks human DNA polymerase iota activity. Potency, µM (titrated, usually from 115 µM), actives largely listed as inhibitors. Pol iota fluorescent replication assay, 10 min. 390,000 compounds, 1% hits. AID 588590. Q9UNA4
Target sequence (Q9UNA4 whole entry, looked up): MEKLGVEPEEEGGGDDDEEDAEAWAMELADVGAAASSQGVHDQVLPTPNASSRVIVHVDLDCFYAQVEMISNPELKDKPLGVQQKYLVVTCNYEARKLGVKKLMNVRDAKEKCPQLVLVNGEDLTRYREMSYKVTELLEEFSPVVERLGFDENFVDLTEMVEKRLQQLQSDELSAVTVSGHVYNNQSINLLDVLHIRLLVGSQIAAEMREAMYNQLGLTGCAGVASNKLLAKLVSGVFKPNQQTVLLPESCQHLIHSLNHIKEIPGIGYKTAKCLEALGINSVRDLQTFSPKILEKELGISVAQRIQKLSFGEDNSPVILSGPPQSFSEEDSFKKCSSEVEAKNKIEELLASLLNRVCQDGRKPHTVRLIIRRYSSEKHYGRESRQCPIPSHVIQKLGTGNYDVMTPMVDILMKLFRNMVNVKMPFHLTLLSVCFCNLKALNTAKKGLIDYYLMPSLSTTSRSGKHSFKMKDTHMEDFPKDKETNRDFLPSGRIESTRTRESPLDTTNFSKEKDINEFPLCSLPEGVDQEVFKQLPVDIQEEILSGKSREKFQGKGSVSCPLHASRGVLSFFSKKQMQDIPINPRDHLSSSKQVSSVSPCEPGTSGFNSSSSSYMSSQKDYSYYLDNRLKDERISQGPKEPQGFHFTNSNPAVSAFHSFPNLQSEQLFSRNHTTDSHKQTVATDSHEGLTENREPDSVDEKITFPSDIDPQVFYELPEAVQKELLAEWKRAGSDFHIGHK
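Pol iota at 10 nM preincubated 15 min with compounds at room temperature; reaction started with fluorescent substrate, 50 nM final. Fluorescence read kinetically at 0 and 10 min; buffer-only wells as negative control.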
L3MBTL1 inh-1: inhibitors of human L3MBTL1 | Q9Y468 | AlphaScreen L3MBTL1–H3K9me1 peptide binding | Potency, µM (series often up to 57.1 µM), most hits filed as inhibitors | 230,000 compounds, 0.66% hits | AID 485360; note: nearly all actives have a fitted effect of over 60% in size
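Displacement of a biotinylated histone H3(1-15) peptide monomethylated at Lys9 (75 nM) from L3MBTL1 (50 nM) was measured by AlphaScreen after a 30 min room-temperature compound incubation; cefsulodin titration served as intraplate control.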
Pol eta inh-1: inhibitors of human DNA polymerase eta. recombinant Pol eta, fluorescent DNA replication assay. Potency, µM (titrated, usually from 114 µM), usual class: inhibitors. 390,000 compounds, 1.2% hits
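Pol eta (10 nM) was preincubated with compounds for 15 min at room temperature, after which fluorescent replication substrate (50 nM final) was added to start the reaction. Fluorescence was read kinetically at 0 and 10 min.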
Pol kappa inh-1: inhibitors of human DNA polymerase kappa. purified Pol kappa, fluorescent DNA synthesis assay, 10 min. Potency, µM (top dose mostly 107 µM), usual class: inhibitors. 400,000 compounds, 0.53% hits
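10 nM Pol kappa preincubated 15 min at room temperature with compounds, then reaction started with substrate at 50 nM final. Fluorescence read kinetically at 0 and 10 min; buffer-only wells served as negative control.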
Pol beta inh-1: DNA polymerase beta (human) inhibition; 340,000 compounds, 1.3% hits; Potency, µM (highest dose often 114 µM), hits mostly inhibitors; P06746; AID 485314; Pol beta primer extension/strand displacement, fluorescence kinetic
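Preincubation: enzyme (10 nM) with compound, 15 min, RT. Reaction: substrate added to 50 nM final. Reads: 0 and 10 min. Analysis: normalized, Hill fit.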
Pol beta inh-2: Human Pol beta inhibitor hit validation; shares compounds with Pol beta inh-1; Pol beta primer extension/strand displacement, fluorescence kinetic; Potency, µM, usual class: inhibitors; 250 compounds, 87% hits; calls by dose curve
Klenow inh: counter-screen for DNA polymerase beta inhibitors: Klenow fragment inhibition; Klenow exo- polymerase counter-screen, fluorescent DNA substrate; 250 tested, under 10 active; activity change, negative = inhibition, % at 57.1 µM; AID 540300; shares compounds with Pol beta inh-1
HIV RT counter: HIV-1 RT inhibition, pol beta selectivity check | AID 540301 | HIV-1 RT polymerase activity, counter-screen | activity % (negative = inhibition, positive = activation), % at 57.1 µM | shares compounds with Pol beta inh-1 | 250 tested, under 10 active
POLB valid: DNA polymerase beta inhibition, radiolabeled validation; inhibition, % at 10 µM; shares compounds with Pol beta inh-1; radiolabeled primer extension gel assay, phosphorimager; 110 compounds, 91% hits;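 active = inhibition at 10 µM of 30% or more; inconclusive = no clear call, values can overlap the other calls; inactive = inhibition at 10 µM under 30%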
L3MBTL1 inh-2: validation of human L3MBTL1 methyl-lysine binding inhibitors; AID 540279; L3MBTL1 methyl-lysine binding inhibition, biochemical qHTS; 500 compounds, 91% hits; Potency, µM, hits mostly inhibitors; shares compounds with L3MBTL1 inh-1; note: nearly all actives have a fitted effect of over 70% in size
L3MBTL1 ctr: counter-screen for L3MBTL1 inhibitors: AlphaScreen signal interference; shares compounds with L3MBTL1 inh-1; AlphaScreen counterscreen, signal inhibition; Potency, µM (highest dose often 57.1 µM), usual class: inhibitors; 500 tested, under 10 active; AID 602224
Pol iota confirm: Human Pol iota inhibitor confirmatory assay. shares compounds with Pol kappa inh-1. Pol iota primer extension, TAMRA/BHQ fluorescence. Potency, µM, most hits filed as inhibitors. 1,500 compounds, 77% hits. AID 720496
GALK confirm: confirmation of human galactokinase (GALK) inhibitors | AID 2015 | purified GALK, Kinase-Glo ATP depletion luminescence | 150 compounds, 70% hits | shares compounds with Pol eta inh-1 | Potency, µM (highest dose often 115 µM), usual class: inhibitors
Redox cycling: counter-screen for GALK inhibitors: redox cycling H2O2 generation; shares compounds with Pol eta inh-1; Phenol red-HRP H2O2 redox cycling, absorbance 600 nm; Potency, µM (top dose mostly 115 µM), most hits filed as inhibitors; 150 compounds, 40% hits; AID 2035
HEK293 tox: reduces HEK-293 cell viability in GALK counter-screen; Potency, µM (top dose mostly 46.1 µM), usual class: inhibitors; 170 compounds, 10% hits; HEK-293 viability, ATP luminescence (CellTiter-Glo), 24/48 h; shares compounds with Pol eta inh-1; AID 2547
Pol kappa inh-2: confirmation of human DNA polymerase kappa inhibitors; shares compounds with Pol eta inh-1; purified Pol-kappa, fluorescent strand-displacement substrate; Potency, µM, most hits filed as inhibitors; 920 compounds, 76% hits; AID 720501
Pol eta inh-2: Pol eta (human) inhibition, cherry-pick confirmation. Pol eta primer extension, TAMRA/BHQ fluorescence, 10 min. 2,600 compounds, 64% hits. Potency, µM, usual class: inhibitors. shares compounds with Pol eta inh-1
A number is an active result; – = inactive; ? = inconclusive; · = no result given. Sampled rows, rich in hits. Any-hit rate of the full collection: about 2.4%. Unless noted, calls come from the whole dose curve; as a rule, active = well fitted curve in the direction sought with a large enough effect; inconclusive = small, poorly fitted or top-dose-only effect, or another doubt; inactive = no such curve, though single readings can be large; an effect the other way counts as inactive or inconclusive.

SMILES	Pol iota inh	L3MBTL1 inh-1	Pol eta inh-1	Pol kappa inh-1	Pol beta inh-1	Pol beta inh-2	Klenow inh	HIV RT counter	Pol kappa inh-2	Pol eta inh-2	others
COc1ccccc1CNC(=O)CSc1ccsc1[N+](=O)[O-]	?	·	–	–	?	·	·	·	·	·
C=C(C)CCOC(=O)C(CC(=O)O)NCc1ccco1 (configuration not stated)	–	28.2µM	11.2µM	?	8.91µM	35.5	–	–	18.9	26.9	L3MBTL1 inh-2=9.47;L3MBTL1 ctr=–
CCn1c(CSc2nc3ccccc3s2)nnc1SCC(=O)c1ccc(O)c(O)c1	35µM	·	?	?	4.5µM	2	–	?	·	?	Pol iota confirm=38
Cc1cccc(OCCCSc2nc(-c3ccc(C(C)(C)C)cc3)nc3cc(=O)[nH]n23)c1C	?	·	·	–	–	·	·	·	·	·
COc1cccc(CNC(=O)c2cc3c(=O)n(Cc4cccnc4)ccc3nc2C)c1	–	·	–	–	–	·	·	·	·	·
COc1cc(OC)c2c(c1O)OC(c1ccccc1)CC2=O (configuration not stated)	13µM	?	13µM	25µM	1.4µM	2.5	–	–	·	67	Pol iota confirm=?
COc1cc(OC)c(/C=C/c2cc3ccccc3c[n+]2C)c(OC)c1	?	·	·	–	·	·	·	·	·	·
Cc1ccc(SCC(=O)c2ccc(CC(=O)O)s2)cc1	?	?	50µM	?	11µM	32	–	–	·	76
COc1cc(SC)ccc1C(=O)Nc1c(C)cccc1C	–	–	–	–	–	·	·	·	·	·
O=C(CC1Sc2ccccc2NC1=O)Nc1cccc(C(=O)O)c1 (configuration not stated)	50µM	11µM	6.3µM	35µM	20µM	28	–	–	·	7.6	POLB valid=–;L3MBTL1 inh-2=0.95;L3MBTL1 ctr=–;Pol iota confirm=42
Cc1nc2cc(-c3ccsc3-n3c(C)ccc3C)[nH]n2c(=O)c1Cl	?	·	25.1µM	?	10µM	28.2	–	–	29.9	30.1	POLB valid=73.7
O=C1/C(=C\c2ccc(O)c(O)c2)C(c2ccccc2)=NN1c1ccccc1	22.4µM	14.1µM	8.91µM	70.8µM	8.91µM	7.08	–	–	18.9	42.6	GALK confirm=?;Redox cycling=?;HEK293 tox=–

High-throughput results deposited in PubChem by National Center for Advancing Translational Sciences (NCATS).
